Test results as given in article PMC7819943, “Rice protein-binding microarrays: a tool to detect cis-acting elements near promoter regions in rice”.
Over roughly 68,000 sequences, “fluorescence intensity (a.u.)” has its median near 9,100; the highest 2% begin near 16,000. Many of the other results were omitted from the sample, so the highest values are more common in it than they were.

Biological target: OsWRKY34 (Oryza sativa, UniProt Q0JBA9 1-250)
Assay: protein-binding microarray (RPBM); PBS, 2% BSA, 51.3 ng/ul salmon testes DNA, 50 uM zinc acetate, 200 nM TF, 25 C, 1 h; high values mean tight binding
Conditions: protein: recombinant; tags: N-terminal polyhistidine and DsRed monomer fusion (pET32a); label: CyDye5-dUTP incorporated in the synthesized complementary strand; 3' TTTTT single-stranded linker to array surface; dsDNA, one strand shown
Outline: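 The binding signal is fluorescence intensity per array feature (arbitrary units). Readings came from an Axon 4000B scanner after a washed, 2% BSA-blocked, double-stranded custom Agilent array had been incubated for 1 h at 25 °C with 200 nM protein and 50 µM zinc acetate. The protein was a Ni–NTA-purified transcription factor fused N-terminally to polyhistidine and DsRed, expressed in E. coli BL21-CodonPlus.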

Chain of OsWRKY34 (Q0JBA9 entry or part of it): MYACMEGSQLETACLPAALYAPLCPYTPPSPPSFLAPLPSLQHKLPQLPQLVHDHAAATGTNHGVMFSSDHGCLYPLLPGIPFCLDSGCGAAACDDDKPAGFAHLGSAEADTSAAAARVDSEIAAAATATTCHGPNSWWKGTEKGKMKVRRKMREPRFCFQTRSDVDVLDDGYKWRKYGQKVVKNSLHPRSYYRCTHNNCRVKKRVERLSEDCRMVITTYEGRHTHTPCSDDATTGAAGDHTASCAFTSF

Point of comparison: “ATTTGTCTCTTTCGCGTCGTCTCTAACCTAACGTCCCAGACGGAGTCACCTAGTGCAG”, binding signal 13100 fluorescence intensity (a.u.). Against it:
- AGATTGCTTTTCTTACAAGGACGACGCTAACAATAACATCCGGAGTCACCTAGTGCAG — lower, 9110 fluorescence intensity (a.u.)
- GATGTGGATTTGGGATGTTAATTTGATTTGGGATTTGGGGCGGAGTCACCTAGTGCAG — lower, 10600 fluorescence intensity (a.u.)
- GGCAATGCTTCACCGTCGCTTGCACCCCTTTCTCATGTGTCGGAGTCACCTAGTGCAG — lower, 9790 fluorescence intensity (a.u.)
- CCCATTTGCCATGTCAACGCACCGTACTAATTAATCCTTGCGGAGTCACCTAGTGCAG — lower, 10200 fluorescence intensity (a.u.)
- CCGCGGCCCAATAGCTCTTAGCCCATTGCCATCCGCCATCCGGAGTCACCTAGTGCAG — lower, 9820 fluorescence intensity (a.u.)
- CCGTTTTAAAATGTTTGACACCGTTGACTTTTTAGTACATCGGAGTCACCTAGTGCAG — higher, 26100 fluorescence intensity (a.u.)
- TCCCTAAATGTTTGACACCGTTGACCTTTTTAAAACATTTCGGAGTCACCTAGTGCAG — higher, 17800 fluorescence intensity (a.u.)
- AGATGACTCCGTTGACTTTTAAACACATGTTTGATAATTCCGGAGTCACCTAGTGCAG — higher, 16200 fluorescence intensity (a.u.)
- TGTTGTTGACTTTTAAACACATGTTTGATCATTTGTCTTACGGAGTCACCTAGTGCAG — higher, 14600 fluorescence intensity (a.u.)
- CCTAAATGTTTGACTCCGTTGACTTTTTTAAACATGTCTGCGGAGTCACCTAGTGCAG — higher, 26100 fluorescence intensity (a.u.)
- TTCCCTAAATGTTTGACACCGTTGACTTTTTTTTAAACATCGGAGTCACCTAGTGCAG — higher, 33300 fluorescence intensity (a.u.)
- TTACATTTTAGGACATATATTTGGGGAGCTTCTTGGCTGTCGGAGTCACCTAGTGCAG — lower, 10800 fluorescence intensity (a.u.)
- CCCACGCGCCCACTTTGACCGACCCATCGATCGATCACGACGGAGTCACCTAGTGCAG — higher, 14300 fluorescence intensity (a.u.)
- GCAACACCTCCCCTGTTCTTGCTCTGTTTCCTCACTCTGTCGGAGTCACCTAGTGCAG — lower, 10200 fluorescence intensity (a.u.)
- TCTATCTGCCTGACTATCTCTATCTCGATCTCGTCCAGGACGGAGTCACCTAGTGCAG — lower, 9860 fluorescence intensity (a.u.)
- ATCCGAGCATCTCGCCTCGCCCCGCCCCGCCCCGATCGATCGGAGTCACCTAGTGCAG — lower, 9480 fluorescence intensity (a.u.)
- CTAGTAGTGCACACAAGCGGCAGCAGGAGGGGAGGGTGGTCGGAGTCACCTAGTGCAG — lower, 9190 fluorescence intensity (a.u.)
- CTCTCTCTGCCATATCCTGTGCTTTTCTTGTATTCCATCCCGGAGTCACCTAGTGCAG — lower, 11400 fluorescence intensity (a.u.)
- GTTTGACACTTTTAGTACGTGTTTGACCATTTGTTTTATTCGGAGTCACCTAGTGCAG — lower, 10200 fluorescence intensity (a.u.)
- CCTAAATGTTTGACACCGTTGACTTTTTTAAACATATTTGCGGAGTCACCTAGTGCAG — higher, 33000 fluorescence intensity (a.u.)
- ATGTTTGACACCGTTGACTTTTTAGTACGTGTTTGACCATCGGAGTCACCTAGTGCAG — higher, 28200 fluorescence intensity (a.u.)
- TTCTCCACGGCAAACCACCACCGGCGTCACCAGCCCACCACGGAGTCACCTAGTGCAG — lower, 8110 fluorescence intensity (a.u.)
- CTTTTCCATTTCCATGCATTCTTTGATCATCAAGTGATCACGGAGTCACCTAGTGCAG — lower, 12100 fluorescence intensity (a.u.)
- TTGACCTGCTAGCCTTTTTTTTTTCGCAAATCTATTCCTGCGGAGTCACCTAGTGCAG — lower, 8440 fluorescence intensity (a.u.)
- ATTTCTGCAGACCCATTTTGCTTTTGAAACACTGCTGATTCGGAGTCACCTAGTGCAG — lower, 9790 fluorescence intensity (a.u.)
- AGTTTGTCATGGTCTAAAATATTACCCAGGTGTTCTTTGACGGAGTCACCTAGTGCAG — lower, 8760 fluorescence intensity (a.u.)
- CCATTAGTAAGTTCTCTCGTGGCCCAATACTCTCTTGATGCGGAGTCACCTAGTGCAG — lower, 8840 fluorescence intensity (a.u.)
- CATTCTCTTCTCAACCAATAACAACTCTTCCACCATTCACCGGAGTCACCTAGTGCAG — lower, 9540 fluorescence intensity (a.u.)
- GGCCAATAAGTTCCAGTTCTCTTCTTAAGGCCCATTAGACCGGAGTCACCTAGTGCAG — higher, 61800 fluorescence intensity (a.u.)
- CTCTCTCTCTCCTCGCGTGACTCGCGCGTGCCCTCGCCGCCGGAGTCACCTAGTGCAG — lower, 8130 fluorescence intensity (a.u.)
- TATTCCCAGCTGGTAACTCTATCCATTGACGGCTGTGTTTCGGAGTCACCTAGTGCAG — lower, 9650 fluorescence intensity (a.u.)
- ACTAAACTCTGCCTTCATCATATTCCCAGCTGGTAACTCTCGGAGTCACCTAGTGCAG — lower, 10300 fluorescence intensity (a.u.)
- GCCTTCATCATATTCCCAGCTGGTAACTCTATCCATTGACCGGAGTCACCTAGTGCAG — higher, 16400 fluorescence intensity (a.u.)
- CCTCTGGTCACGCATTCTACACAGAATCTCTGGTTTTCCCCGGAGTCACCTAGTGCAG — lower, 9500 fluorescence intensity (a.u.)
- ATCTTAACCGCAACAGCTTTGCATCTTTTTAGTACCTATTCGGAGTCACCTAGTGCAG — lower, 8170 fluorescence intensity (a.u.)
- TCCTTTGACTTTTTAACCAGCTGTCTACTAGTAGTACTACCGGAGTCACCTAGTGCAG — higher, 17800 fluorescence intensity (a.u.)
- ACTTTCTTTTTTTCTTTTTAACCTTGACCTTTACTGGCATCGGAGTCACCTAGTGCAG — lower, 8690 fluorescence intensity (a.u.)
- GAACAGCTCAGCTCACCGCATCCTTTGACTTTTTAACCAGCGGAGTCACCTAGTGCAG — higher, 18100 fluorescence intensity (a.u.)
- TTGCAGCTGTCCTCTCTACCTTAACCCTTTGACCAGTGCTCGGAGTCACCTAGTGCAG — lower, 9130 fluorescence intensity (a.u.)
- ATATGCTGTCTTTTACTTGACTTGTAGTGCAACCTTCCACCGGAGTCACCTAGTGCAG — lower, 12100 fluorescence intensity (a.u.)
- CACACGCACGCTTCTCACGTACATATCGATCGCAAATATCCGGAGTCACCTAGTGCAG — lower, 8490 fluorescence intensity (a.u.)
